Values without a mark were called inactive. For part of these data: Entries with a potency or affinity are not part of this list. The source made the active and inactive calls. Unless noted, no rule for the calls is given here.
Experiments:
[1] = antimalarial activity against Dd2 strain (AID 2302;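 active = growth inhibition above 50% at the single 2 µM test dose, taken to imply half-maximal potency below 2 µM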;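 also: 0% = DMSO untreated growth and 100% = chloroquine plus artemisinin killed control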); settings: P. falciparum Dd2 in RBCs, LDH growth readout, 72 h; at 2 µM; hits give high values
[2] = human hepatoma cell viability loss – ATP luminescence, cytotoxicity control for P. falciparum antimalarial project, primary screen (AID 2303;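 active = inhibition above 50%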;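 also: 0% = DMSO wells and 100% = digitonin-killed cells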); settings: HepG2 viability, 24-48 h, at 10 µM, hits give high values
[3] = target: L-lactate dehydrogenase (Plasmodium falciparum (isolate CDC / Honduras)) (UniProt Q27743); experiment: PfLDH activity inhibition – cell lysate, 3D7 strain, counter-screen for P. falciparum growth inhibition project (AID 2304);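 also: 0% = vehicle and 100% = reference inhibitor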; settings: P. falciparum 3D7 crude extract, LDH APAD/NBT absorbance; at 2 µM; hits give high values
Sequence of L-lactate dehydrogenase (Plasmodium falciparum (isolate CDC / Honduras)) (Q27743 whole entry, looked up): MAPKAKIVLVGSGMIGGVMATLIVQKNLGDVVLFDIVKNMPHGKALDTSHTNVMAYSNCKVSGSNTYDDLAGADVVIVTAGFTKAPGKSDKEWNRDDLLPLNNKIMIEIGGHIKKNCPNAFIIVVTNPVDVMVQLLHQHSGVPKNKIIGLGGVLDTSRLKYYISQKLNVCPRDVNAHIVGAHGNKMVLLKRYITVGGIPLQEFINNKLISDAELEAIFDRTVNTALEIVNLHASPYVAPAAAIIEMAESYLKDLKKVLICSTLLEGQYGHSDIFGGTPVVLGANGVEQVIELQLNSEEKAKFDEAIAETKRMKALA

[4] = inhibition of 3D7 malaria parasite growth – strain 3D7 (AID 2306);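 also: 0% = DMSO wells and 100% = chloroquine plus artemisinin control wells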; settings: P. falciparum 3D7 erythrocytic growth, LDH absorbance, 72 h; at 2 µM; hits give high values
[5] = target: Calcium-dependent protein kinase 1 (Plasmodium falciparum (isolate 3D7)) (UniProt P62344); experiment: PfCDPK1 kinase inhibitors, biochemical, TCAMS library (AID 1159585; cut-off not given, nearly all actives have IC50 up to about 0.98 µM;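 also: inhibitors leave more ATP so luminescence rises with inhibition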); settings: recombinant PfCDPK1, Kinase-Glo ATP depletion luminescence
Sequence of Calcium-dependent protein kinase 1 (Plasmodium falciparum (isolate 3D7)) (P62344 whole entry, looked up): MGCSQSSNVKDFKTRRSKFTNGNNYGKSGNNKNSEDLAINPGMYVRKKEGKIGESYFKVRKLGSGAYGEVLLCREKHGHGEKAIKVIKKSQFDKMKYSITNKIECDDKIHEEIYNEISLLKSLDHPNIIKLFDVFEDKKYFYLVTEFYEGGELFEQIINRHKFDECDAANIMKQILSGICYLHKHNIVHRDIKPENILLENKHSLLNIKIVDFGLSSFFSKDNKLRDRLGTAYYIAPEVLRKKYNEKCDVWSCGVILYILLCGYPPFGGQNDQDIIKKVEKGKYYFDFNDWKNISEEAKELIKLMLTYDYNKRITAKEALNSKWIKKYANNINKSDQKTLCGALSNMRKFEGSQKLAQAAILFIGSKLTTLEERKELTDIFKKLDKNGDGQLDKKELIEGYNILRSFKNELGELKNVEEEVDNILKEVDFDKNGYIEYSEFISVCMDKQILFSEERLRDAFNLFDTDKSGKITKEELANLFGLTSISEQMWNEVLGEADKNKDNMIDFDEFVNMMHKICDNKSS

[6] = target: Plasmodium falciparum protein kinase 6 (PK6, PF3D7_1337100) (UniProt Q8IDW1); experiment: PfPK6 kinase inhibitors, biochemical, TCAMS library (AID 1159586); settings: recombinant PfPK6, Kinase-Glo ATP depletion luminescence
Sequence of Plasmodium falciparum protein kinase 6 (PK6, PF3D7_1337100) (Q8IDW1 1-305): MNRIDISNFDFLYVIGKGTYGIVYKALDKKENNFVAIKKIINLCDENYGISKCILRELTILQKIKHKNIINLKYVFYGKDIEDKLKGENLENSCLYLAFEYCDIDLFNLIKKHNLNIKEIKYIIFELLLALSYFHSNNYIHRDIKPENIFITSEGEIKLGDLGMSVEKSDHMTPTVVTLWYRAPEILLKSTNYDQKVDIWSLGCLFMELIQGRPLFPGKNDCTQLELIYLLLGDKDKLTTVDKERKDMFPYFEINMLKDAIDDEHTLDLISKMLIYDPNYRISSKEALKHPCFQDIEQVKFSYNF

[7] = target: Protein kinase 7 (PK7), Plasmodium falciparum 3D7 (PF3D7_0213400) (UniProt Q7YTF7); experiment: inhibition of Plasmodium PK7 catalytic activity – biochemical, TCAMS antimalarial set, Kinase-Glo luminescence (AID 1159587); settings: recombinant PfPK7, Kinase-Glo ATP depletion luminescence
Sequence of Protein kinase 7 (PK7), Plasmodium falciparum 3D7 (PF3D7_0213400) (Q7YTF7 1-343): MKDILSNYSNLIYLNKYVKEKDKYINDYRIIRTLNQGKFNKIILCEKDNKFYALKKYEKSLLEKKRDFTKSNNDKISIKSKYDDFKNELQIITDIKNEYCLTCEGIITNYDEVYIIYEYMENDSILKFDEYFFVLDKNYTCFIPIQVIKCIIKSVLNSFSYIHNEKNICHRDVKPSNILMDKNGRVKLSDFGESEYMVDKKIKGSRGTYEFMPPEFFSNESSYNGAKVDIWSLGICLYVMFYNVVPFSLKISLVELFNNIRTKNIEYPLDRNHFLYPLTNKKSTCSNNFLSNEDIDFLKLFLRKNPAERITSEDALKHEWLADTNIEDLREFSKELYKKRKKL

[8] = target: Calcium-dependent protein kinase 4 (Plasmodium falciparum (isolate 3D7)) (UniProt Q8IBS5); experiment: PfCDPK4 kinase inhibitors, biochemical, TCAMS library (AID 1159588; cut-off not given, nearly all actives have IC50 up to about 0.91 µM); settings: recombinant PfCDPK4, Kinase-Glo ATP depletion luminescence
Sequence of Calcium-dependent protein kinase 4 (Plasmodium falciparum (isolate 3D7)) (Q8IBS5 whole entry, looked up): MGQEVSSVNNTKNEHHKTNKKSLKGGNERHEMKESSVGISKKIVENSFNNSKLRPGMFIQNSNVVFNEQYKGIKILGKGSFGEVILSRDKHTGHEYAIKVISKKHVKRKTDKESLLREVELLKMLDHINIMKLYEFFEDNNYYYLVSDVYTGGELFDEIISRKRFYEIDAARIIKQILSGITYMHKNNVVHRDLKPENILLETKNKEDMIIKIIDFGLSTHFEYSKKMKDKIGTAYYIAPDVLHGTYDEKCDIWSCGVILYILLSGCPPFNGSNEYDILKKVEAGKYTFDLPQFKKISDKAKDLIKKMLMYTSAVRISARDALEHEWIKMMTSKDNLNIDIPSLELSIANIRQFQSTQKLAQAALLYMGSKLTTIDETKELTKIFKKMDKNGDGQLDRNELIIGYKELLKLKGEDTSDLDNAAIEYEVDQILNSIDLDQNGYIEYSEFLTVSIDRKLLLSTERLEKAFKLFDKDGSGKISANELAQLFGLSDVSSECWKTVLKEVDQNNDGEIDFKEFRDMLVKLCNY

Row | SMILES | growth inhibition [1] | inhibition [2] | inhibition [3] [%] | growth inhibition [4] | outcome [5] | outcome [6] | outcome [7] | outcome [8]
1 | CC1(C)N=C(N)N=C(N)N1OCCCOc1c(Cl)cc(Cl)cc1Cl | 97% (active) | 65% (active) | -2 | 94% (active) | inactive | inactive | inactive | inactive
2 | O[C@@H](c1ccccc1)[C@@H]1CN(CCc2ccccc2)CC[C@@]1(O)c1ccccc1 | 92% (active) | -2% | -2 | 97% (active) | inactive | inactive | inactive | inactive
3 | O=C(c1ccc(-c2ccc(Cl)cc2)o1)N1CCc2cc3nccc(N4CCN5CCC[C@H]5C4)c3cc21 | 86% (active) | 1% | -3 | 101% (active) | inactive | inactive | inactive | inactive
4 | COc1cccc(C(=O)NCc2cccs2)c1Oc1ccccc1 | 4% | -6% | -4 | 98% (active) | inactive | inactive | inactive | inactive
5 | Cn1cncc1-c1cc2c(Nc3ccc(OCc4ccccc4)cc3)ncnc2cn1 | 75% (active) | -1% | 4 | 99% (active) | inactive | inactive | inactive | inactive
6 | CNC(=O)c1cnc(Nc2ccc(OCC(O)CN(C)C)cc2)nc1Nc1cccc(Br)c1 (configuration not stated) | 100% (active) | 68% (active) | -5 | 102% (active) | inactive | inactive | inactive | inactive
7 | Cc1ccc(S(=O)Cc2ccc(Cl)cc2)cc1 (configuration not stated) | 5% | 8% | -2 | 98% (active) | inactive | inactive | inactive | inactive
8 | NC(N)=NCCN(Cc1ccccc1)c1ccccc1 | 98% (active) | 8% | 3 | 100% (active) | inactive | inactive | inactive | inactive
9 | COc1cc2c(cc1CCNCCCCNCCc1cc3c(cc1OC)CCCC3)CCCC2 | 36% | 100% (active) | 0 | 101% (active) | inactive | inactive | inactive | inactive
10 | CN1CCC(NCc2ccc(-c3ccc(Cl)cc3)cc2)CC1 | 43% | 50% (active) | 6 | 99% (active) | inactive | inactive | inactive | inactive
11 | COc1ccc2ncc(Cl)c(CCN3CCC(NCc4ccc5c(n4)NC(=O)CS5)CC3)c2c1 | 34% | 26% | -2 | 100% (active) | inactive | inactive | inactive | inactive
12 | CCC(C)(C)C1CCc2nc(N)nc(N)c2C1 (configuration not stated) | 97% (active) | 71% (active) | 4 | 95% (active) | inactive | inactive | inactive | inactive
13 | Clc1ccc(CNc2ccnc(NCCc3coc4ccccc34)n2)c(Cl)c1 | 39% | 26% | -3 | 86% (active) | inactive | inactive | inactive | inactive
14 | O=C([C@H]1C[C@@H]1c1ccccc1)N(Cc1ccc(-c2ccc(CNCCc3ccccc3)cc2)cc1)C1CCNCC1 | 39% | 36% | -5 | 96% (active) | inactive | inactive | inactive | inactive
15 | COc1cc2nc(NCCn3nc(C)cc3C)nc(NCCc3ccccc3)c2cc1OC | 100% (active) | 28% | -3 | 103% (active) | inactive | inactive | inactive | inactive
16 | Nc1cccc(-c2ccc3ccnc(N)c3c2)c1 | 66% (active) | 30% | -7 | 91% (active) | inactive | inactive | inactive | inactive
17 | Cc1cc(C2CCN(CCCCNC(=O)c3ccc(-c4ccc(C(F)(F)F)cc4)cc3)CC2)c(C)cc1OCCO | 3% | 31% | 2 | 99% (active) | inactive | inactive | inactive | inactive
18 | COc1cc2c(cc1OC)CC(NCCCCCCNCCc1ccc(Cl)cc1)CC2 (configuration not stated) | -1% | 50% (active) | 1 | 98% (active) | inactive | inactive | inactive | inactive
19 | COc1ccc2nc3cc(Cl)ccc3c(Nc3ccc(O)c(CNC(C)C)c3)c2c1 | 100% (active) | 5% | -1 | 102% (active) | inactive | inactive | inactive | inactive
20 | Cc1ccc(C(=O)Nc2ccc(F)cc2)cc1-c1nc(NC2CC(C)(C)NC(C)(C)C2)nc2c1ccc(=O)n2-c1c(F)cccc1F | 96% (active) | 16% | -2 | 89% (active) | inactive | inactive | inactive | inactive

Row | SMILES | growth inhibition [1] | inhibition [2] | inhibition [3] [%] | growth inhibition [4] | outcome [5] | outcome [6] | outcome [7] | outcome [8]
21 | Cc1cccc2[nH]c(-c3ccc(-c4cccc(CNCCNC(=O)c5ccnn5C)c4)s3)nc12 | 87% (active) | 17% | -4 | 102% (active) | inactive | inactive | inactive | inactive
22 | CC(C)Cn1c(Sc2ccc(C#N)c([N+](=O)[O-])c2)nnc1-c1cccs1 | 32% | 9% | 5 | 90% (active) | inactive | inactive | inactive | inactive
23 | O=S(=O)(NCCN1CCCC1)c1ccc(-c2ccc(CNCc3ccsc3)cc2)cc1 | 36% | 44% | -5 | 95% (active) | inactive | inactive | inactive | inactive
24 | CS(=O)(=O)NCCCNCc1ccc(-c2ccc(-c3nc4ccc(F)cc4[nH]3)s2)cc1 | 30% | 23% | 1 | 95% (active) | inactive | inactive | inactive | inactive
25 | COc1cc2nc(N3CCC(CNC(=O)c4ccc(-c5ccccc5)cc4)CC3)nc(N)c2cc1OC | 92% (active) | 11% | -1 | 93% (active) | inactive | inactive | inactive | inactive
26 | CCCN(Cc1ccc(OCC)cc1)Cc1cc(=O)c2cc(Cl)ccc2[nH]1 | 82% (active) | 47% | 1 | 82% (active) | inactive | inactive | inactive | inactive
27 | COc1ccc(Cl)cc1NC(=O)C(C)Nc1ccc(-c2ccccc2)cc1 (configuration not stated) | 89% (active) | -1% | -1 | 91% (active) | inactive | inactive | inactive | inactive
28 | CC1(C)CCC(=Cc2ccc(Cl)cc2)CC1(O)Cn1ccnc1 (configuration not stated) | 74% (active) | 0% | -4 | 99% (active) | inactive | inactive | inactive | inactive
29 | CCOC(=O)c1[nH]c(-c2ccccc2)nc1NC(=S)NC1CCCCC1 | 1% | 6% | 1 | 96% (active) | inactive | inactive | inactive | inactive
30 | N#Cc1ccc(CN2CCCN(Cc3cccc(NC(=O)c4ccc(Cl)c(Cl)c4)c3)CC2)cc1 | 10% | 19% | -1 | 95% (active) | inactive | inactive | inactive | inactive
31 | CCCCCN1CCC(NS(=O)(=O)c2cccc(C(=O)Nc3ccc(Cl)cc3)c2)CC1 | 29% | 24% | -3 | 88% (active) | inactive | inactive | inactive | inactive
32 | CC(Cc1ccc(C(=O)N2CCN(C(=O)c3ccc(CC(C)NCCc4cccc(Cl)c4)cc3)CC2)cc1)NCCc1cccc(Cl)c1 (configuration not stated) | 85% (active) | 99% (active) | -4 | 101% (active) | inactive | inactive | inactive | inactive
33 | COc1cc(CNc2ccc(N3CCCC3)cc2)cc(Cl)c1OC | 94% (active) | 41% | 1 | 100% (active) | inactive | inactive | inactive | inactive
34 | CN1CCN(c2nc(NCCNc3ccc([N+](=O)[O-])cc3)c3ccccc3n2)CC1 | 25% | 37% | 6 | 90% (active) | inactive | inactive | inactive | inactive
35 | CC(=O)Nc1cc(C(=O)Nc2cccc(-c3cccc(-c4nc5ccc(C(F)(F)F)cc5[nH]4)c3)c2)ccc1C | 43% | 56% (active) | -4 | 97% (active) | inactive | inactive | inactive | inactive
36 | Cc1ccc(S(=O)(=O)N(CCCNCc2cccc(O)c2)c2ccccc2)cc1 | 94% (active) | 6% | 2 | 95% (active) | inactive | inactive | inactive | inactive
37 | CC1(C)N=C(N)N=C(N)N1OCc1cccc2c1ccc1ccccc12 | 97% (active) | 63% (active) | 4 | 95% (active) | inactive | inactive | inactive | inactive
38 | Oc1ccc(CCNc2nc(NCCCOc3ccccc3-c3cccc(C(F)(F)F)c3)nc(N3CCNCC3)n2)cc1 | 5% | 24% | -1 | 93% (active) | inactive | inactive | inactive | inactive
39 | O=C(CCc1cnc[nH]1)Nc1cccc(-c2ccc(-c3nc4ccc(F)cc4[nH]3)cc2)c1 | 79% (active) | 18% | -1 | 101% (active) | inactive | inactive | inactive | inactive

Source: PubChem BioAssay
